Source: PubChem BioAssay
Tb PGK inh: qHTS Assay to Find Inhibitors of Phosphoglycerate Kinase. 380,000 tested, 0.043% active. PGK/GAPDH coupled, Kinase-Glo luminescence, 60 min. AID 602233, 2012. Phosphoglycerate kinase, glycosomal (Trypanosoma brucei brucei), P07378. Potency, µM (highest dose often 57.5 µM), inactives show at the top dose activity change, negative = inhibition, hits mostly inhibitors; note: % is set by controls: 0 for no effect and ±100 for the full control effect; nearly all actives have a fitted effect of over 60% in size
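Luminescent ATP detection (Kinase-Glo Plus) follows a 60-minute room-temperature incubation, with wells lacking PGK as controls. Buffer: 100 mM TEA (pH 7.6), 5 mM MgCl2, 0.01% Tween-20. Coupling enzyme GAPDH (100 nM final) supplies unstable 1,3-BPG in-well.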
GLP1R ag: qHTS of GLP-1 Receptor Agonists | Glucagon-like peptide 1 receptor (Homo sapiens), P43220 | HEK293 GLP-1R CRE-luciferase, luminescence, 4-6 h; cells express a hypersensitive GLP-1R form | Potency, µM (highest dose often 45.6 µM), for the others: at the top dose activation, actives largely listed as activators | 380,000 tested, 0.007% active | AID 624172, 2012; note: % of control where 0% means no effect
GLP1R cytotox: qHTS of GLP-1 Receptor Inverse Agonists: Cytotox Screen; 410,000 tested, 0.13% active; HEK293 cAMP-luciferase reporter cells, luminescence, 24 h; Potency, µM (top dose mostly 38.3 µM), inactives show top-dose activity change, negative = inhibition, actives largely listed as inhibitors;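 note: loss of luciferase light is scored as toxicity; % is set by controls: 0 for no effect and ±100 for the full control effect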
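A 23 nL compound transfer followed 12 hours of cell culture at 37 deg C; exposure then lasted 24 hr. Luciferase assay detection reagent was dispensed and plates read for luminescence after a 12 min room-temperature wait.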
Pin1 inhibitor: qHTS Assay to Find Inhibitors of Pin1; 390,000 tested, 0.009% active; Potency, µM (titrated, usually from 115 µM), for the others: top-dose activity, negative = inhibition, usual class: inhibitors; Peptidyl-prolyl cis-trans isomerase NIMA-interacting 1 (Homo sapiens), Q13526; Pin1 FP peptide displacement, HiFluor488, 10 min; active = well fitted inhibition curve with a large enough effect in the polarisation, with a control signal flat, not every such curve was filed as active; inconclusive = small, poorly fitted or top-dose-only effect, or effect the other way, or a change in a side signal; inactive = no such curve, though single readings can be large or run the other way; the % refers to the polarisation; note: % is set by controls: 0 for no effect and ±100 for the full control effect
Target sequence (Q13526 whole entry, looked up): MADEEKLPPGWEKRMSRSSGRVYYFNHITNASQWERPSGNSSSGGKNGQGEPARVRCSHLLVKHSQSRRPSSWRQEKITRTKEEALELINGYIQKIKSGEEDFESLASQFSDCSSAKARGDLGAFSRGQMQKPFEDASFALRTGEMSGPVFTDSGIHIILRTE
GLP1R inv ag: qHTS of GLP-1 Receptor Inverse Agonists (Inhibition Mode) | Glucagon-like peptide 1 receptor (Homo sapiens), P43220 | HEK293 GLP-1R CRE-luciferase, luminescence, 24 h; GLP-1R form is constitutively active | Potency, µM (doses to about 38.3 µM), without a hit: top-dose activity change, negative = inhibition, hits mostly inhibitors | 410,000 tested, 1.6% active; note: % is set by controls: 0 for no effect and ±100 for the full control effect; nearly all actives have a fitted effect of over 55% in size
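Constitutively active GLP-1R drives a cAMP-responsive luciferase in stably transfected HEK293 cells; test compounds are added after overnight (12 h) attachment and left 24 hr, and signal loss in luminescence marks inhibition.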
Tb PFK inh-1: qHTS Assay to Find Inhibitors of T. brucei phosphofructokinase | ATP-dependent 6-phosphofructokinase (Trypanosoma brucei brucei), O15648 | Potency, µM (highest dose often 57.5 µM), for inactives: top-dose activity, negative = inhibition, hits mostly inhibitors | 330,000 tested, 0.17% active | T. brucei PFK, ADP-Glo luminescence;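 note: 0% = uninhibited 1x PFK enzyme wells and -100% = no-enzyme wells; nearly all actives have a fitted effect of over 60% in size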
Target sequence (O15648 whole entry, looked up): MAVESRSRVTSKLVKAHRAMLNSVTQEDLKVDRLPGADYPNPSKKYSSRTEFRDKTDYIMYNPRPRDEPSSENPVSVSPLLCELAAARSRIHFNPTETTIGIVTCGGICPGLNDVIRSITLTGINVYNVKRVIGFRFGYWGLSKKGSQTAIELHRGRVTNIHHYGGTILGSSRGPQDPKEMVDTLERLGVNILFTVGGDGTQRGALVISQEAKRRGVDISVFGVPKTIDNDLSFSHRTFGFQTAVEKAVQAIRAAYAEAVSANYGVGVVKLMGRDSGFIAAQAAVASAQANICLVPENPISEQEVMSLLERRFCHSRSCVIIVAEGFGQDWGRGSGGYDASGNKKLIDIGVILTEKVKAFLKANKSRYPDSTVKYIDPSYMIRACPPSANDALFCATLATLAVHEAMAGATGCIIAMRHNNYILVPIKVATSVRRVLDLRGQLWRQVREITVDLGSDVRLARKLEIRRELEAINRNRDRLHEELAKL
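Compounds were pin-transferred as a titration series up to 57 uM into substrate buffer (0.5 mM F6P, 0.1 mM ATP, pH 8.0), then 1.25 nM PFK was added and reactions ran 45 min before ADP-Glo detection.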
Tb PFK KinaseGlo: Tb PFK orthogonal confirmatory assay using ATP depletion (Kinase-Glo Plus) as an alternative measure of Tb PFK activity: Hit Validation | shares compounds with Tb PFK inh-1 | Tb PFK enzyme, ATP depletion, Kinase-Glo Plus luminescence | Potency, µM (titrated, usually from 57.5 µM), without a hit: top-dose inhibition | 1,100 tested, 47% active | AID 504636, 2011; calls by dose curve; note: nearly all actives have a fitted effect of over 60% in size
Tb PFK inh-2: Inhibitors of T. brucei phosphofructokinase: Hit Validation; shares compounds with Tb PFK inh-1; purified T. brucei PFK, ADP-Glo luminescence, 45 min; Potency, µM (top dose mostly 57.5 µM), for the others: at the top dose activity change, negative = inhibition, most hits filed as inhibitors; 1,100 tested, 41% active;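 note: plate controls were full PFK enzyme control for no effect and no enzyme control for full effect; nearly all actives have a fitted effect of over 60% in size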
The depositor's hits bear a star; i = inactive; ? = inconclusive; · = no result shown. Compounds with a hit are over-represented: about 1.8% of the library has one in this group of screens. Unless noted, calls come from the whole dose curve; as a rule, active = well fitted curve in the direction sought with a large enough effect; inconclusive = small, poorly fitted or top-dose-only effect, or another doubt; inactive = no such curve, though single readings can be large; an effect the other way counts as inactive or inconclusive. Potency is the fitted concentration of half-maximal effect.

SMILES | Tb PGK inh | GLP1R ag | GLP1R cytotox | Pin1 inhibitor | GLP1R inv ag | Tb PFK inh-1 | Tb PFK KinaseGlo | Tb PFK inh-2
Cc1c(C(=O)OC/C(O)=C(\C#N)c2nc3ccccc3[nH]2)oc2ccccc12 | -6% | 3% | ? | ? | ? | -4% | · | ·
Cc1ccc(/C=C2\C(=O)NC(=S)N(c3cccc(F)c3)C2=O)o1 | -18% | -2% | -6% | ? | -1% | 1% | · | ·
Cc1ccc(-c2cn3c(=S)[nH]nc3s2)cc1 | i | 8% | -2% | 0% | 16% | ? | 0.67µM* | ?
Cc1ccc(NNC(=O)Nc2ccc(Cl)cc2)nn1 | -2% | 1% | -1% | -5% | 10% | 24µM* | 24µM* | ?
FC(F)(F)c1ccc(NC(=S)NCc2ccccc2)cc1 | 5% | 0% | ? | 5% | ? | 0% | · | ·
CCOc1ccc(C=NNc2ccc(S(=O)(=O)Nc3ccccc3C(=O)O)cc2[N+](=O)[O-])cc1OC | ? | -9% | 0% | · | 3% | ? | 6µM* | 3µM*
CN(C)c1ccc(/C=C/[N+](=O)[O-])cc1 | -1% | 0% | -1% | 21% | -15% | -5% | · | ·
O=C(O)CCNC(=O)c1ccc(NC(=O)Cc2ccc(Cl)cc2)cc1 | -8% | 6% | -2% | -5% | 9% | ? | ? | ?
Cn1cc(C(=O)OCC(=O)N2CCCCC2)c2ccccc21 | -6% | 4% | 2% | 3% | 13% | 4% | · | ·
CN1CCN(C(=S)C(=O)Nc2ccc(Br)cc2)CC1 | -4% | 1% | 22% | -10% | 8% | 12µM* | 7.6µM* | 12µM*
NS(=O)(=O)c1ccc(NC(=O)C2COc3ccccc3O2)cc1 (stereo not drawn) | -6% | -7% | -10% | -4% | 15% | 21µM* | 6.7µM* | 30µM*
O=C(Cc1cccc2ccccc12)Nc1cc(C(=O)O)cc(C(=O)O)c1 | -1% | -5% | -8% | -1% | -1% | 8.5µM* | 1.9µM* | ?
CCOCCSc1nc2c(c(-c3cccs3)c1C#N)CC/C2=C/c1cccs1 | 4% | 0% | 3% | ? | -32% | -3% | · | ·
COc1ccc(S(=O)(=O)N2CCN(C/C=C/c3ccccc3)CC2)cc1F | -1% | 11% | 281% | 16% | ? | -19% | · | ·
O=C(Nc1ccc(F)c(Cl)c1)Nn1cnnc1 | · | · | · | · | · | 17µM* | ? | ?
COC(=O)C1=C(c2cccc(OCc3ccccc3)c2)C[C@@H]2CC[C@H]1N2C(=O)NCc1ccccc1 | 0% | 7% | ? | 10% | -7% | 2% | · | ·
CC(NC(=O)c1ccco1)C(=O)N1CCN(c2cccc(C(F)(F)F)c2)CC1 (stereo not drawn) | i | 0% | -6% | 0% | -26% | ? | 14% | -10%
CCCCOP(=O)(OCCCC)C(Nc1ccc(C(=O)OCC)cc1)c1ccncc1 (stereo not drawn) | 0% | 12% | -12% | ? | ? | 3% | · | ·
CC1=C(C(=O)Nc2ccccn2)C(c2ccc(Br)cc2)NC(=S)N1 (stereo not drawn) | 2% | -4% | ? | 4% | -17% | 0% | · | ·
Cc1c(C(=O)NCc2ccc(Cl)c(Cl)c2)sc(=O)n1Cc1ccc(S(=O)(=O)N(C)C)cc1 | · | 2% | 1% | · | ? | · | · | ·
CCNC(=O)COc1ccc(/C=C2\COc3ccccc3C2=O)cc1OC | -7% | -7% | ? | ? | ? | -1% | · | ·
Nc1ccc(O)c2c1C(=O)c1ccccc1C2=O | ? | 6% | ? | · | -4% | ? | 11% | -24%
C/C(=N\NC(=O)c1cc(O)cc(O)c1)c1ccc(NC(=O)Cc2ccccc2)cc1 | 7.9µM* | 12% | 5% | · | -12% | ? | ? | ?
O=c1c(O)c(-c2cc(O)c(O)c(O)c2)oc2cc(O)cc(O)c12 | ? | -5% | -7% | ? | -20% | 8.5µM* | 1.9µM* | 3.8µM*
COc1ccc(S(=O)(=O)Nc2cc([N+](=O)[O-])ccc2OC)cc1 | 5% | 3% | ? | 8% | ? | 3% | · | ·
SMILES | Tb PGK inh | GLP1R ag | GLP1R cytotox | Pin1 inhibitor | GLP1R inv ag | Tb PFK inh-1 | Tb PFK KinaseGlo | Tb PFK inh-2
C=C(C)C(=O)Nc1cccc(C2=NOC3(C2)C[C@@H](C(N)=O)N(C(=O)c2ccc(Cl)cc2)C3)c1 (stereo partly drawn) | 2.2µM* | 9% | -32% | ? | -1% | 9.5µM* | 0.67µM* | 0.95µM*
CCCCC[C@H]1CCCCC[C@H](O)C[C@@H](O)[C@H](O)/C=C/C(=O)O1 | · | -5% | -5% | · | -19% | · | · | ·
CCN(CC)CCCNc1nc(-n2nc(C)cc2C)nc2sc3c(c12)CC(C)(C)OC3 | 8% | -4% | ? | 0% | ? | 0% | · | ·
CCN(CC)c1ccc(NC(=O)CSc2ccsc2[N+](=O)[O-])c(C)c1 | -10% | 10% | 4% | ? | 36% | ? | ? | -27%
O=C(C1CCN(S(=O)(=O)c2ccccc2)CC1)N1CCC2(CC1)OCCO2 | -1% | 4% | -15% | -8% | 13% | -1% | · | ·
Cc1nc(-c2cccc(NC(=O)c3ccc(Cl)c(S(=O)(=O)N4CCCC4)c3)c2)cs1 | -6% | -2% | -13% | · | ? | · | · | ·
O=S(=O)(NCc1nnc2c(C(F)(F)F)cc(Cl)cn12)c1ccccc1 | -3% | -7% | 4% | 32% | -3% | 0% | · | ·
O=C(Cn1sc2ccccc2c1=O)NC12CC3CC(CC(C3)C1)C2 | -2% | -6% | ? | -3% | -12% | 4.3µM* | ? | 9.5µM*
CCc1nnc(NC(=O)c2cc(-c3ccc(C)o3)nc3ccccc23)s1 | i | 2% | 26% | 4% | 13% | 4.8µM* | 4.8µM* | 6.7µM*
CCOP(=O)(/C(C#N)=C(\C)O)c1ccccc1 (stereo not drawn) | · | 0% | ? | -4% | 14% | -3% | · | ·
